From PubChem BioAssay (NCI)
The panel holds about 83,000 compounds, 20% with a hit somewhere; the sample as a whole holds those more often.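 48-hour exposure, single concentration, 96-well plates; percent growth endpoint where 0 means no net growth. Active: below 10.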 Unmarked numbers belong to inactive results. Calls of active or inactive are those of the source.

Columns and labels:
Test in all cases: NCI-60 one-dose screen, 48 h (100 = growth as untreated, 0 = no growth, -100 = all killed)
DU-145 prostate = settings: 10 µM unless noted
K-562 leukemia = settings: 10 µM unless noted
MALME-3M melanoma = settings: 10 µM unless noted
MDA-MB-231 breast = settings: 10 µM unless noted
RXF 393 renal = settings: 10 µM unless noted
SF-268 CNS = settings: 10 µM unless noted
SF-295 CNS = settings: 10 µM unless noted
SF-539 CNS = settings: 10 µM unless noted
UACC-257 melanoma = settings: 10 µM
M14 melanoma = settings: 10 µM unless noted
HCT-15 colon = settings: 10 µM unless noted
HT29 colon = settings: 10 µM unless noted
SNB-19 CNS = settings: 10 µM unless noted
U251 CNS = settings: 10 µM unless noted
PC-3 prostate = settings: 10 µM unless noted
SK-MEL-5 melanoma = settings: 10 µM unless noted
UACC-62 melanoma = settings: 10 µM unless noted
SK-MEL-28 melanoma = settings: 10 µM unless noted
LOX IMVI melanoma = settings: 10 µM unless noted
SNB-75 CNS = settings: 10 µM unless noted

SMILES	growth (DU-145 prostate)	growth (K-562 leukemia)	growth (MALME-3M melanoma)	growth (MDA-MB-231 breast)	growth (RXF 393 renal)	growth (SF-268 CNS)	growth (SF-295 CNS)	growth (SF-539 CNS)	growth (UACC-257 melanoma)	growth (M14 melanoma)	growth (HCT-15 colon)	growth (HT29 colon)	growth (SNB-19 CNS)	growth (U251 CNS)	growth (PC-3 prostate)	growth (SK-MEL-5 melanoma)	growth (UACC-62 melanoma)	growth (SK-MEL-28 melanoma)	growth (LOX IMVI melanoma)	growth (SNB-75 CNS)
Cc1cc(Cl)cc(NS(=O)(=O)c2ccc(-c3cnc(C4CC4)o3)cc2)c1	24.7%	8.81% (active)	65.4%	35.4%	-0.916% (active)	61.7%	1.04% (active)	6.15% (active)	68.2%	13.1%	21.8%	10.7%	36%	23.9%	17.4%	32.5%	31.5%	55.4%		
Oc1ccc(CSc2nnc(-c3ccncc3)o2)c2cccnc12	26%	14.7%	2.27% (active)	24.5%	7.2% (active)	26.3%	3.07% (active)	18%	-2.73% (active)	25.4%	23%	20.7%	17.6%	15.8%	12.7%	-51.3% (active)	18.2%	39.7%	21.4%	
C/C(=C(/C)C1CC1CCN(C(=O)c1ccccn1)S(=O)(=O)c1ccc(C)cc1)C1CCCCC1 (configuration not stated)	98.9%	96.8%	104%	91.5%	115%	97.5%	90.4%	99.4%	96.7%	101%	91.8%	98.3%	98.4%	103%	93.4%	78.6%		97.3%	97.8%	
NC(=S)N/N=C(/C=C/c1cn(-c2ccccc2)nc1-c1ccc(Cl)cc1)c1cc2ccccc2oc1=O	57.7%	20.8%	71.2%	48.9%	106%	52.9%	25.2%	51.1%	76.3%	54.1%	19.9%	36.1%	47.6%	35.4%	28%	30.4%	49.6%	73%	36%	
O=C(Nc1ccccc1)Nc1nc2ccc([N+](=O)[O-])cc2s1	14.7%	5.58% (active)	-10.8% (active)	-5.6% (active)	-21.6% (active)	13.4%	2.83% (active)	9.38% (active)	-8.53% (active)	13%	8.64% (active)	9.17% (active)	13.9%	6.41% (active)	4% (active)	-46.5% (active)	1.73% (active)	20.2%		
Oc1ccc(CSc2nnc(-c3ccccc3)n2-c2ccccc2)c2cccnc12	21.3%	11.2%	12.2%	31%	-4.02% (active)	17.2%	0.953% (active)	0.484% (active)	3.18% (active)	-10.6% (active)	13.6%	52.4%	12.6%	12.8%	23%	-22% (active)	-34.1% (active)	17.7%	5.5% (active)	
O=[N+]([O-])c1ccc(-c2nnc(SCc3ccc(O)c4ncccc34)o2)cc1	29.5%	17.6%	21.5%	38.1%	14.8%	27.7%	9.85% (active)	23.5%	18.6%	27.4%	10.9%	47.4%	22.2%	16.2%	15%	-6.14% (active)	25.3%	38.9%	25%	
Oc1ccc(CSc2nnc(-c3ccncc3)n2-c2ccccc2)c2cccnc12	28.2%	18.4%	31.8%	30.7%	23.6%	23.1%	4.58% (active)	21.1%	10.7%	23.1%	15.1%	96%	12.7%	15.8%	18.9%	1.83% (active)	-4.64% (active)	29.4%	20.4%	
CCCC(=O)NC(c1cccnc1)c1cc(Cl)c2cccnc2c1O (configuration not stated)	62.9%	19.7%	79.6%	45.1%	80.5%	42.7%	10.8%	38%	34.9%	44%	18.5%	35.5%	19.4%	24.2%	41.1%	34.3%		51.9%	32.7%	
NC(=O)N1N=C(c2cc3ccccc3oc2=O)CC1c1cn(-c2ccccc2)nc1-c1ccc(Cl)cc1 (configuration not stated)	56.6%	27.4%	69.6%	54.3%	88.2%	54.5%	19.6%	42.8%	59.5%	43.9%	19.4%	35.9%	45%	30.5%	25.9%	19.5%	38.7%	60.1%	20.3%	
CCOC(=O)c1c(NC(=O)c2cccc(C(F)(F)F)c2)sc2c(CN3CCN(C)CC3)c(O)ccc12	-85.6% (active)	1.42% (active)	-86.6% (active)	-75.5% (active)	35.1%	26.2%	-81% (active)	-94.7% (active)	28.1%	-54.6% (active)	-82.3% (active)	-31.6% (active)	-53.9% (active)	-79.1% (active)	-33.9% (active)	52.7%	-67.5% (active)	-60.5% (active)	-94.7% (active)	
COc1cc(/C=C2\SC(=O)NC2=O)ccc1OCC(=O)Nc1ccc(C(=O)/C=C/c2cc3ccccc3nc2Cl)cc1	96.9%	49.4%	89%	88.6%	77.1%	85.8%	87%	83.2%	86.3%	85.6%	89.7%	69.9%	85.6%	90.3%	82.1%	32.7%		105%	81.6%	
Oc1ccc(-c2nnc(SCc3ccc(O)c4ncccc34)o2)cc1	21.2%	14.2%	18.7%	24.5%	-3.04% (active)	15.9%	0.187% (active)	13.8%	1.45% (active)	0.609% (active)	7.43% (active)	24%	12.8%	13.2%	9.97% (active)	-17.1% (active)	-12.7% (active)	22.7%	7.94% (active)	
O=C1NC(=O)/C(=C/c2ccc(OCc3cc4ccccc4nc3Cl)cc2)S1	100%	75.2%	103%	88.2%	111%	110%	96.4%	104%	98%	104%	88.3%	117%	100%	101%	92%	84.4%		104%	56.4%	
N/C(=N\c1nc2ccc([N+](=O)[O-])cc2s1)C(Cl)(Cl)Cl	1.66% (active)	81.2%	77.4%	63.1%	44.3%	71.3%	19.6%	63.5%	85.1%	85.5%	70.8%	30.7%	61.2%	43.9%	49.1%	83.8%		72.2%	76%	
C[C@H]1[C@H](C)CC[C@]2(COC(=O)c3cccnc3)CC[C@]3(C)C(=CC[C@@H]4[C@@]5(C)CCCNC(C)(C)[C@@H]5CC[C@]43C)[C@H]12	84.4%	14.3%	59.9%	79.3%	81.9%	76.3%	73.3%	78.8%	65.7%	79.1%		45.5%	88.6%	64.4%	35.8%	56.4%	53.4%			
O=C1NC(=O)c2c1c1c3ccccc3ccc1c1[nH]c3ccccc3c21	22.9%	9.34% (active)	-15.2% (active)	34%	-21.2% (active)	5.68% (active)	3.01% (active)	18.4%	44.1%	15.9%		13.4%	3.4% (active)	11.1%	1.07% (active)	-18.1% (active)	15.2%	18.9%		-7.05% (active)
